FXN GAA850 act = increases GAA850 frataxin promoter reporter activity; HEK293 lucGAA850 FXN promoter luciferase reporter, 24 h; percent of 10 µM SAHA response; 360,000 compounds, 0.56% hits; activation, % at 6 µM;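 active = activation above the average of all compounds screened plus 3 SD, cutoff fixed separately per campaign, cut at about 7.5% in these data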;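 note: 0% = DMSO wells and 100% = 10 µM SAHA wells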
C2C12 statin = suppressors of simvastatin-induced myotoxicity in C2C12 myotubes; ATP luminescence, 48 h; scaled: DMSO 0, geranylgeraniol control 100; rescue of ATP level, % at 7.49 µM; 330,000 compounds, 0.78% hits; AID 602340;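 active = mean ATP rescue above about 67%, or every replicate alone reaching that limit, limit read from the data, passing the limit was not always enough; inconclusive = no clear call, values can overlap the other calls; inactive = mean under the limit and some replicate under it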;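 note: myotubes were challenged with 10 µM simvastatin during compound exposure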
esBAF inh = blocks esBAF chromatin remodeling in mouse ES cells. 350,000 compounds, 2% hits. reporter increase, % at 12.5 µM. AID 602393. Bmi1-luciferase knock-in reporter, 24 h; 100% = twice the neutral-well signal; in the data active = activation above about 40%; inconclusive = no clear call, values can overlap the other calls;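 note: 0% = median of the plate's neutral control wells and 100% = double that signal; a rise in the Bmi1 reporter signal indicates esBAF inhibition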
MITF TRPM1 HTS = increases MITF-driven TRPM1 promoter luciferase signal; activation, % at 12.5 µM; SK-MEL-5 TRPM1-promoter luciferase, 24 h; % of positive control, neutral wells = 0; 300,000 compounds, 0.75% hits;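 active = mean activation of at least 80% with every replicate also reaching 80%; inconclusive = mean reaches 80% but some replicate falls short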;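 note: 0% = neutral control wells and 100% = parthenolide positive control wells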
Wnt bcat act = activates Wnt/beta-catenin signaling in a reporter cell assay | activator, plate reader | activation, % at 9.35 µM | 300,000 compounds, 1.2% hits | AID 743398; in the data active = activation above about 30%, passing the limit was not always enough; inconclusive = no clear call, values can overlap the other calls;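 note: 0% = neutral control wells and 100% = positive control wells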
Starred values were filed as active, the others as inactive; ? = inconclusive; / = no result given. The list is not random: actives were taken first. Their share in the collection is about 3.3%.

SMILES	FXN GAA850 act	C2C12 statin	esBAF inh	MITF TRPM1 HTS	Wnt bcat act
OC(c1cccc(OCc2ccccc2)c1)c1nnc(-c2ccccc2)o1 (configuration not stated)	2	146*	13	-7	1
O=C1NC(=O)C(=Cc2ccc(Cl)cc2Cl)S1	4	-25	/	23	39*
COc1ccc(/C=N\Nc2ccccn2)c(OC)c1	6	22	52*	/	14
Cc1cc(NC(=O)c2ccccc2)sc1C	4	-16	10	28	54*
CCCn1c(-c2ccc[nH]c2=O)nc2cc(C)c(C)cc21	5	/	/	30	62*
COc1cccc2cc(-c3cn4ccc(C)cc4n3)c(=O)oc12	6	-10	105*	73	/
Clc1ccc(N=C2SCCS2)cc1	1	/	/	55	3
O=C(CNC(=O)c1ccc(Br)cc1)N/N=C/c1cccnc1	2	109*	-3	-5	-2
Cc1csc(NC(=O)c2ccc(N3CCCC3=O)cc2)n1	-5	/	/	-41	35*
CCOC(=O)C(C)On1c(-c2ccc(Cl)cc2)nc2ccc([N+](=O)[O-])cc21 (configuration not stated)	0	/	/	58	/
N#C/C(=C/c1ccc(N2CCCCCC2)o1)c1ccc(Cl)cc1	4	22	1	17	/
Cc1nn(-c2ccccc2)c(C)c1C(=O)OCC(=O)Nc1ccccc1F	4	5	36	100*	44*
Clc1ccc(Nc2nc(-c3ccncc3)cs2)cc1	5	-52	29	76	/
C[C@H]1CN([C@@H](C)CO)C(=O)c2cc(C#CC3CC3)cnc2O[C@@H]1CN(C)C(=O)c1ccc(F)cc1	/	25	-4	/	/
Cn1nccc1-c1ccc(C(=O)NCc2ccc(Cl)cc2)c2occc12	2	-2	80*	/	/
O=C(Nc1cccc(O)c1)c1cc(-c2cccs2)on1	-1	-1	81*	88*	10
Cc1noc(C)c1NC(=O)Nc1ccc2c(c1)C(=O)N([C@@H](C)CO)C[C@@H](C)[C@H](CN(C)Cc1ccc(C(=O)O)cc1)OCCCC[C@@H](C)O2	/	2	1	/	/
CN1C(=O)c2cc(NS(C)(=O)=O)ccc2OC[C@@H]2O[C@@H](CC(=O)NC3CCCCC3)CC[C@H]21	/	8	-3	/	/
COc1ccc2oc(=O)c(-c3nc4ccccc4o3)cc2c1	6	/	/	43	103*
O=C1N/C(=N/O)S/C1=C/c1cccc([N+](=O)[O-])c1	1	-5	7	6	52*
Cc1ccccc1S(=O)(=O)N[C@H]1CC[C@H](CCNS(=O)(=O)c2cccc(F)c2)O[C@H]1CO	/	2	-11	/	/
CC(C)C#Cc1cnc2c(c1)C(=O)N([C@H](C)CO)C[C@@H](C)[C@@H](CN(C)C(=O)c1ccccc1F)O2	/	12	-4	/	/
Cc1cc(C(=O)Nc2cccc3ccccc23)oc1C	1	0	31	/	4
CCOC(=O)N1CCN(C(=O)c2c(-c3c(Cl)cccc3Cl)noc2C)CC1	0	-3	-1	12	-1
c1cc(-c2noc(CC3CCCCC3)n2)ccn1	0	147*	33	63	/
SMILES	FXN GAA850 act	C2C12 statin	esBAF inh	MITF TRPM1 HTS	Wnt bcat act
CO[C@H]1CN(C)C(=O)c2ccc(NC(=O)c3ccccc3F)cc2OC[C@@H](C)N(C(C)=O)C[C@@H]1C	/	-16	-4	/	/
O=C(Nc1ccccn1)c1ccc(NC(=O)c2ccco2)cc1	4	-12	17	86*	/
NC(=O)c1ccccc1N/C=C/C(=O)c1ccc(F)cc1	4	-23	31	48	54*
CC(C)NC(=O)N(C)C[C@@H]1Oc2ccc(NC(=O)Cc3cn(C)c4ccccc34)cc2C(=O)N([C@H](C)CO)C[C@H]1C	/	27	2	/	/
COc1ccc(/C=N/N2CCN(c3ccc(Cl)cc3)CC2)cc1	0	8	-8	/	0
CN(C)C(=O)C[C@H]1CC[C@@H]2[C@H](COc3ccc(NC(=O)C4CC4)cc3C(=O)N2C)O1	/	20	3	/	/
O=C(CC(=O)c1ccncc1)c1ccccc1	1	/	/	12	16
O=C(C=Cc1ccco1)c1ccc2ccccc2c1	7	/	/	58	61*
C[C@H]1CN([C@@H](C)CO)C(=O)Cc2cc(NC(=O)C3CCCCC3)ccc2O[C@@H]1CN(C)C(=O)Nc1ccc2c(c1)OCO2	/	5	42*	/	/
CC(=O)c1sc(NC(=O)c2ccccc2F)nc1-c1ccccc1	5	/	/	88*	0
Cc1cccc(C)c1NC(=O)c1ccc(N2CCCC2=O)cc1	2	0	-4	11	-5
S=c1nc(-c2ccco2)[nH][nH]1	1	96*	-4	5	/
CCC(=O)Nc1ccc2c(c1)C(=O)N(C)C[C@H](OC)[C@H](C)CN(C(=O)CN(C)C)[C@@H](C)CO2	/	-5	-3	/	/
Nc1nc(SCc2ccccc2)ns1	5	-4	50*	35	/
COc1ccc(CN(C)C[C@H]2Oc3c(NC(=O)Nc4ccc(C(F)(F)F)cc4)cccc3C(=O)N([C@H](C)CO)C[C@@H]2C)cc1	/	-14	2	/	/
O=C(CC(Nc1ccc(Cl)cc1)C(=O)O)c1ccccc1 (configuration not stated)	4	/	/	73	47*
O=C(O)c1cccc(N/N=C/c2cc(Br)cc(Br)c2O)c1	6	4	77*	21	/
COCC(=O)Nc1ccc2c(c1)OC[C@H](C)N(Cc1cccc(F)c1)C[C@H](C)[C@H](OC)CN(C)C2=O	/	-17	6	/	/
COc1ccc(S(=O)(=O)Nc2ccc3c(c2)CC(=O)N([C@H](C)CO)C[C@@H](C)[C@H](CN(C)Cc2ccc(Cl)c(Cl)c2)O3)cc1	/	110*	5	/	/
COc1ccc(C(=O)/C=C/c2cc(C(=O)O)cc3c2OCOC3)c(O)c1	2	11	59*	-6	0
CCOC(=O)c1cnc2c(ccc3ccccc32)c1NCCO	0	/	36	11	-12
CN1CCCC1CCNc1ccc2c(=O)c3ccccc3oc2c1 (configuration not stated)	6	0	32	89*	19
COc1ccc(S(=O)(=O)N(C)C[C@@H]2Oc3ccc(NS(=O)(=O)c4ccc(Cl)cc4)cc3CC(=O)N([C@@H](C)CO)C[C@H]2C)cc1	/	73*	4	/	/
N#C[C@H]1[C@@H](c2ccccc2)[C@@H](CO)N1S(=O)(=O)c1ccc(F)cc1	/	-54	4	/	/
C[C@H]1CN([C@@H](C)CO)C(=O)Cc2cc(NC(=O)C3CCCCC3)ccc2O[C@H]1CN(C)Cc1ccc(-c2ccccc2)cc1	/	-7	0	/	/
SMILES	FXN GAA850 act	C2C12 statin	esBAF inh	MITF TRPM1 HTS	Wnt bcat act
C=CCOc1c(CNc2ccc(C(=O)O)cc2)cccc1OCC	3	-11	44*	65	/
CC(C)CC#Cc1ccc2c(c1)O[C@@H](CN(C)Cc1ccc(C(=O)O)cc1)[C@H](C)CN([C@@H](C)CO)S2(=O)=O	/	3	3	/	/
COc1c(C(=O)Nc2nccs2)ccc2ccccc12	3	3	42*	57	37*
C[C@H](CO)N1C[C@H](C)[C@@H](CN(C)Cc2ccc(Cl)c(Cl)c2)Oc2ccc(NC(=O)c3ccncc3)cc2CC1=O	/	133*	-2	/	/
Cc1ccc(CNC(=O)c2ccc[nH]2)cc1	2	/	/	-4	-2
COc1ccc(NC(=O)Nc2nnc(-c3ccncc3)s2)cc1	-2	/	/	30	-1
